Among the test systems are HCT-15 colon; SNB-75 CNS; SNB-19 CNS; U251 CNS; PC-3 prostate; SK-MEL-5 melanoma; UACC-62 melanoma; LOX IMVI melanoma; SK-MEL-28 melanoma; EKVX NSCLC; SN12C renal; UO-31 renal; TK-10 renal; ACHN renal; A498 renal; CCRF-CEM leukemia; MOLT-4 leukemia; CAKI-1 renal; HT29 colon; SK-MEL-2 melanoma.
What all share (assay): NCI-60 one-dose screen, 48 h (100 = growth as untreated, 0 = no growth, -100 = all killed)
What all share (conditions): 10 µM unless noted

The panel holds about 83,000 compounds, 20% with a hit somewhere; the sample as a whole holds those more often.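 Note: values are percent growth. 100 is the growth of untreated cells, values between 100 and 0 indicate rising inhibition; between -100 and 0 indicates cell death.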 A number with no mark means an inactive call. The source made the active and inactive calls. How the source made its calls: active means growth percent below 10; inactive means the rest.

Our source for the growth values is PubChem BioAssay (NCI).

For `Cc1sc2nc3c4ccccc4c(NCCCN(C)C)nn3c(=O)c2c1C`, the growth was 17.1% with HCT-15 colon; 54.3% in the assay on SNB-75 CNS; 81.6% with SNB-19 CNS; 55.8% in the assay with U251 CNS; 50.9% with PC-3 prostate; 9.72% (active) with SK-MEL-5 melanoma. Besides, the growth with UACC-62 melanoma was 44.3%; in the assay with LOX IMVI melanoma it was -39% (active); in the assay with SK-MEL-28 melanoma, -87.5% (active); with EKVX NSCLC, 75.9%; in the assay with SN12C renal, 53.4%; with UO-31 renal it was -91.9% (active). The growth in the assay with TK-10 renal was 78%; with ACHN renal it was 53.5%; in the assay on A498 renal, 51.8%; in the assay on CCRF-CEM leukemia, -27.9% (active); with MOLT-4 leukemia it was -44.9% (active).

For `CCCCCCCCCCNCCSS(=O)(=O)O`, the growth in the assay on HCT-15 colon was 86.4%; in the assay with SNB-75 CNS, 96.1%; in the assay on SNB-19 CNS, 65.9%; in the assay with U251 CNS, 15%; in the assay with PC-3 prostate it was 88.7%; in the assay on SK-MEL-5 melanoma it was 39.8%. In addition, the growth is 4.6% (active) with UACC-62 melanoma; 20.9% with LOX IMVI melanoma; 51.5% in the assay with SK-MEL-28 melanoma; 101% with EKVX NSCLC; 31.5% in the assay with SN12C renal; 70.6% with UO-31 renal. The growth in the assay on ACHN renal is 92.6%; in the assay on CAKI-1 renal, 98.8%; in the assay on A498 renal, 101%; in the assay on CCRF-CEM leukemia it was 50.3%; with MOLT-4 leukemia, 9.96% (active).

Regarding `COc1ccc(OC)c(CCn2cncc2-c2c[nH]c3cc(Br)ccc23)c1`, the growth in the assay on HCT-15 colon was 25.1%; with HT29 colon, 10.2%; with SNB-19 CNS, 50.1%; in the assay with PC-3 prostate it was 34.5%; with SK-MEL-5 melanoma, -75.8% (active); in the assay on UACC-62 melanoma, 36.8%. Besides, the growth was 37% with LOX IMVI melanoma; 57.5% in the assay with SK-MEL-28 melanoma; 7.7% (active) with SK-MEL-2 melanoma; 35.3% with EKVX NSCLC; 49.5% in the assay with SN12C renal; 39.5% with UO-31 renal. In addition, the growth in the assay with TK-10 renal was 45.9%; in the assay on ACHN renal, 58.3%; with CCRF-CEM leukemia, 36.8%; in the assay with MOLT-4 leukemia, 16.2%.

In the case of `CCOC(=O)Nc1ccc2c3c(cccc13)-c1ccccc1-2`, the growth was 25.2% in the assay with HCT-15 colon; 6.18% (active) in the assay with SNB-75 CNS; 45.1% in the assay with SNB-19 CNS; 34.5% with U251 CNS; 49.8% with PC-3 prostate; 33.6% with SK-MEL-5 melanoma. The growth in the assay with UACC-62 melanoma is 30.5%; with LOX IMVI melanoma, 30.5%; with SK-MEL-28 melanoma it was 46%; in the assay with SK-MEL-2 melanoma it was 24.8%; with EKVX NSCLC, 48.4%; in the assay on SN12C renal, 42.2%. The growth was 21.1% with UO-31 renal; 45.5% in the assay on TK-10 renal; 50.6% in the assay on ACHN renal; 16.5% in the assay on CAKI-1 renal; 76.2% in the assay on A498 renal; 55.4% in the assay on CCRF-CEM leukemia. Besides, the growth in the assay with MOLT-4 leukemia was 36%.

Take `COc1ccc(/C=C2/SC(=Nc3c(C)nn(-c4ccccc4)c3N)NC2=O)cc1`: the growth is 33.3% with HCT-15 colon; 5.59% (active) in the assay with SNB-75 CNS; 51.3% in the assay with SNB-19 CNS; 40% with U251 CNS; 29.1% in the assay with PC-3 prostate; 21.2% in the assay with SK-MEL-5 melanoma. Moreover, the growth with UACC-62 melanoma was 26.8%; in the assay on LOX IMVI melanoma it was 33.1%; in the assay on SK-MEL-28 melanoma, 58.7%; in the assay with SK-MEL-2 melanoma it was 39.1%; in the assay on EKVX NSCLC, 69.3%; in the assay on SN12C renal it was 67.9%. The growth with UO-31 renal is 32.8%; with TK-10 renal, 71.6%; in the assay with ACHN renal it was 46.8%; with CAKI-1 renal it was 23%; in the assay on A498 renal, -54.5% (active); in the assay with CCRF-CEM leukemia, 33.2%. Also, in the assay with MOLT-4 leukemia, the growth was 51.6%.

For the compound `COc1cc(/C=N/OC(=O)Nc2ccccc2)cc(OC)c1OC`, the growth was 112% in the assay with HCT-15 colon; 85.2% in the assay with SNB-75 CNS; 105% in the assay on SNB-19 CNS; 107% with U251 CNS; 91.1% in the assay with PC-3 prostate; 102% in the assay with SK-MEL-5 melanoma. Besides, the growth in the assay on UACC-62 melanoma was 90.5%; in the assay on LOX IMVI melanoma, 90.6%; with SK-MEL-28 melanoma it was 104%; in the assay with SK-MEL-2 melanoma, 115%; with EKVX NSCLC, 117%; with SN12C renal, 94.4%. Further, the growth was 69% with UO-31 renal; 99% with TK-10 renal; 107% in the assay with ACHN renal; 110% in the assay with CAKI-1 renal; 98.1% in the assay with CCRF-CEM leukemia; 100% with MOLT-4 leukemia.

As for `CCN(CC)c1ccc(N=C2C=CC(=O)C=C2NC(C)=O)cc1`, the growth with HCT-15 colon was 90.3%; in the assay with SNB-75 CNS it was 96.7%; in the assay with SNB-19 CNS, 116%; with U251 CNS it was 87.9%; in the assay on PC-3 prostate it was 83.6%; with SK-MEL-5 melanoma, 88.5%. Besides, the growth is 93.2% in the assay with UACC-62 melanoma; 80.8% in the assay on LOX IMVI melanoma; 127% with SK-MEL-28 melanoma; 98.6% with SK-MEL-2 melanoma; 106% in the assay on EKVX NSCLC; 97.5% in the assay on SN12C renal. Further, the growth in the assay on UO-31 renal was 71%; with TK-10 renal it was 95.9%; in the assay with ACHN renal, 83.7%; in the assay with CAKI-1 renal, 105%; with A498 renal, 82.1%; in the assay with CCRF-CEM leukemia it was 87.6%.

For `NC(=O)NS(=O)(=O)c1ccc(N2N=C(C(F)(F)F)CC2c2cc(C(F)(F)F)cc(C(F)(F)F)c2)cc1` (stereo not drawn), the growth in the assay on HCT-15 colon is 62.9%; with SNB-75 CNS, 68.1%; with SNB-19 CNS it was 85%; in the assay on U251 CNS, 74.6%; in the assay with PC-3 prostate it was 16.2%; in the assay with SK-MEL-5 melanoma, 75.5%. Further, the growth in the assay with UACC-62 melanoma was 82.7%; in the assay on LOX IMVI melanoma it was 78.6%; with SK-MEL-28 melanoma, 84.8%; in the assay with SK-MEL-2 melanoma, 11.2%; in the assay on EKVX NSCLC it was 58.5%; with SN12C renal, 83.5%. In addition, the growth with UO-31 renal is 49.6%; in the assay with TK-10 renal, 85.6%; with ACHN renal, 80.7%; in the assay with CAKI-1 renal, 78.9%; with A498 renal, 70.1%; with CCRF-CEM leukemia, 37.4%. Also, the growth in the assay with MOLT-4 leukemia is 43.2%.
